Screening data as filed in PubChem BioAssay.
The sample as a whole holds a higher share of hits than the screen did.
Dicer processing: human Dicer pre-microRNA cleavage inhibition; Q9UPY3; cat-ELCCA pre-miR-21 Dicer processing, chemiluminescence; active compounds read high; z-score at 25 µM; 47,000 compounds, 6% hits; AID 1347074; in the data active = z-score above about 3, passing the limit was not always enough;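 note: higher signal means more uncleaved substrate so more Dicer inhibition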
Of the large screens only hits and unclear results are named; the others gave an inactive call.

Cc1nc(=O)c(-c2ccccc2)c(C)n1CCc1c[nH]c2ccccc12	none
CSc1nc(C=Nc2ccc(Cl)cc2)c(O)n1Cc1ccccc1Cl	Dicer processing 4.71
COc1ccc(O)c(C2=NN3C(C2)c2cccc(OC)c2OC3c2cc(OC)ccc2OC)c1 (centres undefined)	none
CN1CCN(C(=O)CN(c2ccccc2)S(=O)(=O)N(C)C)CC1	none
CC(C)(C)c1ccc2c(c1)CN(c1ccc(C(=O)O)cc1)CO2	Dicer processing 3.9
COc1ccc(NC(=O)CCC(=O)O)cc1OC	Dicer processing 3.73
Clc1ccc(/C=N/Nc2nccc(-c3cccnc3)n2)c(Cl)c1	none
O=C(CCc1ccc(O)cc1)c1c(O)cc(O)cc1O	Dicer processing 3.59
CCOC(=O)C1=C(C)NC2=C(C(=O)CC(C)(C)C2)C1c1ccccc1OC(C)C (centres undefined)	none
CCCS(=O)(=O)c1c(S(=O)(=O)CCC)c2ccc(C(N)=O)cn2c1C(=O)c1ccc(F)cc1	none
Cc1c(C)c(C)c(CSC(N)=Nc2ccc(F)cc2)c(C)c1C	Dicer processing 3.3
C=CCN1C(=O)C2(/C(=C(/O)c3ccc(F)cc3)C(=O)C(=O)N2CCN(C)C)c2ccccc21 (centres undefined)	Dicer processing 3.94
Cc1ccccc1C(=O)Cc1ccc(C(N)=O)cc1	none
COc1ccccc1C1CCN(C(=O)c2cccnc2Sc2ccc(C)cc2)CC1	none
C/C(=N\Nc1nc2c(c(=O)n(C)c(=O)n2C)n1Cc1ccccc1)c1ccc(Cl)cc1	none
CCCOC(=O)C1=C(C)NC2=C(C(=O)CC(C)(C)C2)C1c1ccc(SC)cc1 (centres undefined)	none
CC(=O)Oc1ccc(C2C(C(=O)OC3CCCC3)=C(C)NC3=C2C(=O)CC(c2cccs2)C3)cc1 (centres undefined)	none
NC(=O)CSc1nnnn1-c1ccccc1	Dicer processing 4.9
CC[C@H](C)[C@H](NC(=O)OCC1c2ccccc2-c2ccccc21)C(=O)O	none
CCOC(=O)c1c(NC(=O)CC)sc(C)c1C	none
COc1cccc(-c2nc(-c3ccccc3)no2)c1OC	none
CCSCCOC(=O)C1=C(C)NC2=C(C(=O)CC(C)(C)C2)C1c1coc2ccccc2c1=O (centres undefined)	none
COc1ccc(-c2cnc(NCc3cc(Cl)ccc3O)n2C)cc1	none
C=CCN1C(=O)C2(/C(=C(/O)c3ccc(C)cc3)C(=O)C(=O)N2CCCOC)c2ccccc21 (centres undefined)	none
Cc1c(S(=O)(=O)c2ccc(Cl)cc2)cnc2cc(C3CC3)nn12	none
Cc1cc(NC(=O)CCSc2nc(-c3ccco3)cc(C(F)(F)F)n2)n(-c2ccccc2)n1	none
O=c1cc(CSc2n[nH]c(=O)n2C2Cc3ccccc3C2)c2ccc(O)cc2o1	none
Cc1ccc(Cn2[nH]nnc2=S)cc1	none
CSC1=C(C#N)C(=O)NC(c2ccccc2O)S1 (centres undefined)	none
O=C(c1cnn(-c2ccc(Cl)cc2)c1C(F)(F)F)N1CCN(c2ncnc3ccsc23)CC1	none
C#CCN1C(=O)C(O)(CC(=O)c2ccc(C)cc2C)c2ccccc21 (centres undefined)	none
Cc1cc(F)ccc1S(=O)(=O)N(C(=O)C(C)C)c1ccc2oc(=O)sc2c1	Dicer processing 5.02
Cc1c2c(=O)n(-c3ccccc3)[nH]c2cc(=O)n1Cc1ccc2c(c1)OCO2	none
COc1ccc(OC)c(C2Nc3ccc(C)cc3-c3cc(C)nn32)c1 (centres undefined)	none
Oc1ccccc1-c1nc(-c2ccccc2)no1	none
O=C(Nc1ccncc1[N+](=O)[O-])c1cccs1	Dicer processing 3.5
CCOC(=O)C1=C(C)NC2=C(C(=O)c3ccccc32)C1c1ccc(OC)cc1 (centres undefined)	Dicer processing 3.3
N=c1ccccn1CC(O)c1ccccc1 (centres undefined)	none
COc1ccccc1OCC(O)CN1CCC(C)CC1 (centres undefined)	none
O=C(NCc1ccc2c(c1)OCO2)C1CC(c2cccc(Br)c2)=NO1 (centres undefined)	none
O=C1/C(=C\c2ccccc2Cl)C(c2ccccc2)Oc2ccccc21 (centres undefined)	none
Cc1nn(CCC#N)c(C)c1Cc1c(Cl)cccc1Cl	none
C=CCN1C(=O)C2(/C(=C(/O)c3ccc(C)cc3)C(=O)C(=O)N2CCCN(C)C)c2ccccc21 (centres undefined)	none
Cc1ccc(C(=O)CC2(O)C(=O)N(Cc3ccccc3C)c3ccc(Cl)cc32)o1 (centres undefined)	none
Cn1c(=O)[nH]c(=O)c2c1nc(NCc1ccco1)n2CC(O)COc1ccccc1 (centres undefined)	none
O=C(NCc1ccc(S(=O)(=O)Nc2ccccc2Cl)s1)c1ccccc1	none
CCCS(=O)(=O)c1cnc(SC)nc1N	none
O=S(=O)(c1ccc(-c2cn3ccccc3n2)cc1)N1CCOCC1	none
Nc1cccc(-c2nc3ccc(N)cc3s2)c1	none
CCN(CC)CCCNS(=O)(=O)c1c(C)c(C)c(C)c(C)c1C	none
COc1ccc(N2C(=O)C3ON(c4ccccc4)C(c4ccco4)C3C2=O)cc1 (centres undefined)	none
COc1ccc(OC)c(NC(=O)CSc2nccn2C)c1	none
Cc1ccc2oc(-c3cc(N)ccc3Cl)nc2c1	none
COc1ccc(CN2CCN(Cc3cc(OC)ccc3O)CC2)cc1	none
COc1cccc(C2Nc3c(C)cc(C)cc3-c3cc(C)nn32)c1O (centres undefined)	none
Cc1ccc2c(c1)-c1cc(C)nn1C(c1ccc(O)c(O)c1)N2 (centres undefined)	Dicer processing 3.46
O=c1[nH]c2sc(-c3ccccc3)cc2c(=O)n1-c1cccc(Cl)c1	Dicer processing 4.4
CN(CCC#N)c1ccc(C=C2C(=O)NC(=O)NC2=O)cc1	none
CC1(C)Cc2c(c(N3CCOCC3)nc3sc4c(=O)n(-c5ccc(Cl)cc5)cnc4c23)CO1	none
Cc1ccc(SCc2cn3c(C)cccc3n2)cc1	none
COC(=O)c1sc(OC)cc1OS(=O)(=O)c1ccc(Cl)cc1	none
Cc1ccc(C(=O)OCC(=O)C(C)(C)C)cc1N1C(=O)c2c(C)nc3ccccc3c2C1=O	Dicer processing 3.2
Cc1c(C)c(C)c(CSC2=NCCC2)c(C)c1C	none
O=C(Nc1ccc(F)cc1F)C(=S)N1CCOCC1	none
O=C(NCCNc1ccc(C(F)(F)F)cn1)Nc1ccccc1Cl	none
CN(/N=C/c1ncc([N+](=O)[O-])n1C)c1cnn(-c2ccccc2)c(=O)c1Cl	none
CCCOC(=O)C1C2C=CC3(CN(c4ccc(Cl)cc4)C(=O)C13)O2 (centres undefined)	none
OCCNCC(O)Cn1c2ccccc2c2ccccc21 (centres undefined)	Dicer processing 4.5
O=C1c2ccccc2C(=O)C1(Nc1ccc(Cl)c(Cl)c1)c1ccccc1	none
O=C(Nc1nnc(C(F)(F)F)s1)c1c(F)cccc1F	none
Cc1cccc(C)c1OCC(O)Cn1cnc2ccccc21 (centres undefined)	none
O=C(NCCN=C1NS(=O)(=O)c2ccccc21)c1cccc2ccccc12	none
COc1ccc(C(=O)CC2(O)C(=O)N(CCc3ccccc3)c3ccc(Br)cc32)cc1 (centres undefined)	none
COc1ccc(-c2nn3c(-c4ccccc4)nnc3s2)cc1	none
Cc1ccc(C)c(OCCCCc2c(C)n[nH]c2C)c1	none
N#Cc1cn(CCSc2cc(C(F)(F)F)nc3ccccc23)c(=O)[nH]c1=O	none
